# High-throughput results as filed in PubChem.
# Only some compounds are listed: those with a hit (about 0.77% of all), similar ones and a draw of the others.
# NS1 function inh: inhibitors of influenza NS1 protein function; Potency, µM (series often up to 46.1 µM); actives 0.4% (n = 270,000); calls by dose curve; note: actives are rising curves; nearly all actives have a fitted effect of over 50% in size
#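 Growth recovery, yeast-based: influenza A NS1 expressed in S. cerevisiae causes slow growth, and suppressors are detected by OD600. The parent strain without NS1 is used as positive control.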
# RE007 growth inh: less growth of the S. pombe RE007 Vpr strain | Potency, µM (series often up to 92.2 µM), actives largely listed as inhibitors | S. pombe RE007 Vpr strain, BacTiter-Glo ATP luminescence, 24 h | actives 0.21% (n = 360,000) | AID 651644; active = well fitted falling curve with a large enough effect; inconclusive = small, poorly fitted or top-dose-only effect; inactive = no such curve, though single readings can be large or run the other way; note: nearly all actives have a fitted effect of over 50% in size
#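 Fission yeast strain RE007, carrying one chromosomally integrated HIV-1 vpr copy, was seeded at OD 0.01 in PMG+AL medium with 23 nL pinned compound. After 24 h at 30 °C and 99% humidity, viability was read by BacTiter-Glo luminescence.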
# Tb PYK inh: inhibitors of Trypanosoma brucei pyruvate kinase; Q57TT1; actives 0.12% (n = 410,000); AID 624173; TbPYK enzyme, Kinase-Glo Plus ATP luminescence, 45 min; Potency, µM (top dose mostly 76.8 µM), hits mostly inhibitors; note: nearly all actives have a fitted effect of over 50% in size
#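 TbPYK + substrate in 50 mM TEA pH 7.2, 100 mM KCl, 10 mM MgCl2, 0.05% BSA, 0.01% Tween-20; cpd pinned; ADP 130 uM final; 45 min RT; Kinase-Glo Plus 10 min; luminescence endpoint.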
# LmPK inhibitor: inhibitors of Leishmania mexicana pyruvate kinase; purified LmPK, Kinase-Glo ATP luminescence, 1 h; Q27686; actives 0.37% (n = 290,000); AID 1721; Potency, µM (series often up to 57.5 µM), actives largely listed as inhibitors
# Target sequence (Q27686 whole entry, looked up): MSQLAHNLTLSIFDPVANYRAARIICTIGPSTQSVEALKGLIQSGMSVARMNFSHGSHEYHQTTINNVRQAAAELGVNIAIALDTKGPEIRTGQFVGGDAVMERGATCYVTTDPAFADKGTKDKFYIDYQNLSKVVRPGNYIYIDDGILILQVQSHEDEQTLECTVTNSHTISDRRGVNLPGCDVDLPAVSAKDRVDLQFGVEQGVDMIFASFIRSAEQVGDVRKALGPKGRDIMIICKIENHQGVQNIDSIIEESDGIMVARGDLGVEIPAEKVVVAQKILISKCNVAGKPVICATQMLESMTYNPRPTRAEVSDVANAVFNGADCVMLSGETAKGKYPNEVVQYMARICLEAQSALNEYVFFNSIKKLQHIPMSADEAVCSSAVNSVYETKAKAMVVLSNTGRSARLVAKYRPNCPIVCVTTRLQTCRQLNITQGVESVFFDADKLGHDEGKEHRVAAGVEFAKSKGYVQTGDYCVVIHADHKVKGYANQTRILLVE
#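 ATP generated from ADP (0.1 mM) and PEP (0.5 mM) by 0.1 nM LmPK over 1 h at room temperature (pH 7.2 imidazole buffer) was detected by coupled luciferase luminescence. Values were normalized to uninhibited and no-enzyme wells.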
# Numbers stand for hits; 0 = inactive; ? = inconclusive; - = no result shown; [ ] = dose if it differs, or a comment. Unless noted, calls come from the whole dose curve; as a rule, active = well fitted curve in the direction sought with a large enough effect; inconclusive = small, poorly fitted or top-dose-only effect, or another doubt; inactive = no such curve, though single readings can be large; an effect the other way counts as inactive or inconclusive.
SMILES,NS1 function inh,RE007 growth inh,Tb PYK inh,LmPK inhibitor
COC(=O)C1=C(C(=O)OC)[C@@H]2Nc3ccccc3[C@@]23C[C@@H](C(=O)OC)N(S(=O)(=O)c2c(C)noc2C)C3=N1,-,-,-,0[11.5 µM]
c1ccc2c(c1)CCN(c1nc3cc4c(cc3s1)OCCO4)C2,0,?,0,22µM
Cn1c(-c2sccc2OCc2ccc(Cl)cc2Cl)n[nH]c1=S,-,0,3.5µM,?
O=[N+]([O-])c1c(Nc2ccccn2)cc(Cl)c2nonc12,0,8.91µM,0,0
CC(C)Cn1c(-c2csc3ccccc23)n[nH]c1=S,0,0,?,14.1µM
O=C(NC1=NCCS1)C1COc2ccccc2O1 (stereo not drawn),0,0,0,16µM
CN1c2ccsc2/C(=N/NC(=O)c2c(F)cccc2F)CS1(=O)=O,0,0,0,0
Cc1ccc(-c2nnc(N(C)C(=O)c3cccnc3)s2)cn1,0,0,0,0
COc1ccc(C(=O)O/N=C(/C)c2cccs2)cc1,0,40µM,25µM,3.5µM
COc1ccccc1-n1c(CCn2nc(C)c(Br)c2C)n[nH]c1=S,0,0,3.5µM,?
CCOc1ccc(NC(=O)CSc2oc(-c3ccco3)nc2S(=O)(=O)c2ccc(Cl)cc2)cc1,-,-,0,-
CN(C)c1ccc(/C=C2\SC(=S)N(Nc3ncc(C(F)(F)F)cc3Cl)C2=O)cc1,0,0,0,0
Cc1ccc(C(=O)Nc2nc(C)c(C)s2)o1,0,0,0,14.1µM
O=C(N=c1nc2ccccn2s1)c1ccccc1,11.2µM,0,?,3.55µM
Cc1oc2c(c1C(=O)c1ccccc1)C(=O)C(=O)c1ccccc1-2,0,?,0,0
Nc1cc(C2CCCC2)nn1-c1ccccc1,0,0,0,14.1µM
COc1ccc(-n2ncc3c(N4CCCCC4)ncnc32)cc1,0,0,0,15.8µM
CC(=O)c1cccc(NS(=O)(=O)c2ccc(N/C=C\C(=O)c3ccc(F)cc3)cc2)c1,0,0,0,0
CC(C)C[C@@H](NC(=O)[C@H](Cc1ccccc1)NC(=O)c1cnccn1)B(O)O,-,-,0,-
CCCCOc1ccc(N2C(=O)CC(NCCc3ccc(S(N)(=O)=O)cc3)C2=O)cc1 (stereo not drawn),0,63.1µM,0,0
CCCCCCC[n+]1ccc(-c2cc[n+](CCCCCCC)cc2)cc1,0,6.31µM,0,0
CC1CCN(C(=O)c2ccc3c(c2)N(Cc2ccccc2)C(=O)c2ccccc2S3(=O)=O)CC1,-,-,0,-
O=C1C(=O)c2c(C(=O)c3ccccc3)coc2-c2ccccc21,0,11.2µM,0,0
COc1cc(OC)cc(C(=O)NCc2n[nH]c(=S)n2-c2ccccc2OC)c1,0,0,11µM,?
Cc1cc(NC(=O)c2cc(CC(C)C)on2)no1,0,0,0,0
SMILES,NS1 function inh,RE007 growth inh,Tb PYK inh,LmPK inhibitor
COc1cccc(NC(=O)c2ccccc2)c1,-,0,0,-
CC(=O)c1cccc(NC(=O)C2Cc3c(-c4ccc(Cl)cc4)ccnc3O2)c1 (stereo not drawn),-,0,0,-
CN(C)S(=O)(=O)c1ccc(C(=O)NCCSc2c(-c3ccc(Br)cc3)[nH]c3ccccc23)cc1,-,-,0,-
O=C(COc1ccc(Cl)cc1Cl)Nc1ccccn1,0,?,?,5µM
CCOC(=O)C1=C(CS(=O)(=O)c2ccc(C)c(C)c2)NC(=O)NC1c1ccccc1OCC (stereo not drawn),-,-,0,-
Cc1ccc(NC(=O)c2ccc([N+](=O)[O-])o2)c(C)c1,0,0,0,0
O=C(OCC(=O)N1CCCc2ccccc21)c1cc(Cl)ccc1O,0,0,0,0
O=C1N=c2ccccc2=C1c1sc(=O)[nH]c1O,0,0,?,10µM
C/C(=N\NC(=O)c1n[nH]c2c1CCC2)c1ccco1,0,0,?,15.8µM
CCCN(CCC)C(=O)Cn1c(=O)n(CCCCCC(=O)NCc2ccc3c(c2)OCO3)c(=O)c2sccc21,-,-,0,-
O=[N+]([O-])c1cccc(SSc2cccc([N+](=O)[O-])c2)c1,-,?,11µM,-
COC(=O)c1c(NC(=O)c2ccc(S(=O)(=O)N3CCCCC3)cc2)sc2c1CCN(C)C2,-,-,0,-
COc1cc2c(cc1OC)-c1n[nH]c(=S)n1C(C)(C)C2,-,0,?,17.8µM
CN(C)C(=O)Oc1ccc(-c2cn3cc(Cl)ccc3n2)cc1,0,0,0,12.6µM
C=CC(=O)Oc1ccc(N2Cc3ccccc3C2=O)cc1,-,7.9µM,0,-
COc1ccccc1C(C[N+](=O)[O-])c1c(N)n(C)c(=O)n(C)c1=O (stereo not drawn),0,35µM,0,0
CCn1c(-c2ccccc2O)n[nH]c1=S,0,0,?,0
S=c1[nH]nc(-c2ccc3ccccc3n2)n1-c1ccc2ncccc2c1,0,0,4µM,14µM
Cc1nc2sc(-c3ccccc3)cc2c(=O)n1N,0,?,?,7.1µM
O=[N+]([O-])c1ccc(N2CCOCC2)c2c1no[n+]2[O-],-,45µM,0,-
O=P(O)(O)O[C@@H]1O[C@H](CO)[C@@H](O)[C@H](O)[C@@H]1O,0,-,-,-
CCOC(=O)c1ccc(NC(=O)CC2C(=O)OCCN2CC)cc1 (stereo not drawn),-,5µM,0,0
Cc1ccc(-n2c(C)n[nH]c2=S)cc1,0,0,?,0
O=C(c1csnn1)N1CCC2(CCCN(C(c3ccccc3)c3ccccc3)C2)CC1,-,-,0,-
CCC(C(=O)O)C1OC(C(C)C(O)C(C)C(=O)C(CC)C2OC3(C=CC(O)C4(CCC(C)(C5CCC(O)(CC)C(C)O5)O4)O3)C(C)CC2C)C(C)CC1C (stereo not drawn),-,-,0,-
SMILES,NS1 function inh,RE007 growth inh,Tb PYK inh,LmPK inhibitor
COc1cccc(CN2C(=O)CN(C3CCCCC3)C(=O)C2c2ccc(OC)c(OC)c2)c1 (stereo not drawn),-,-,0,-
Cc1cc(C)c(S(=O)(=O)Nc2cc(SCC(=O)O)c(O)c3ccccc23)cc1C,0,0,10µM,20µM
Cc1ccc(-n2ncc(C(=O)NCc3ccco3)c2C2CCN(C(=O)OC(C)(C)C)CC2)c(C)c1,-,-,0,-
O=C1CC(SCCc2nc3ccccc3[nH]2)C(=O)N1c1ccc(F)c(Cl)c1 (stereo not drawn),-,28µM,0,-
CC(C)(C=O)C1=CC(=O)c2ccccc2C1=O,0,8.91µM,?,12.6µM
O=C(NC1=C(Nc2ccc(Cl)cc2)C(=O)c2ccccc2C1=O)c1ccccc1,0,?,?,?
COc1ccc(Nc2nc(C)cc(C)c2C#N)cc1,0,0,0,0
Cc1ccc(S(=O)(=O)c2ccccc2)cc1S,-,-,-,14µM
O=C(CCN1C(=O)C2C3C=CC(C4CC34)C2C1=O)Oc1ccc(Br)cc1 (stereo not drawn),-,0,0,0
COc1cc(OC)cc(-c2n[nH]c(=S)n2-c2cc(OC)ccc2OC)c1,0,0,?,3.5µM
COc1cc2c(cc1OC)C(COc1ccc(C(C)C)cc1)N(C(=O)c1ccc(S(=O)(=O)N3CCCC3)cc1)CC2 (stereo not drawn),-,-,0,-
C(=C\c1ccc2ccccc2n1)/c1ccccc1,0,?,0,13µM
Cc1nn(CCc2n[nH]c(=S)n2C2CCCCC2)c(C)c1Br,0,0,13µM,7.9µM
Nc1ncnc2c1nc(-c1ccccc1)n2[C@H]1O[C@@H](CO)[C@@H](O)[C@H]1O,0,-,-,-
Cc1c(N)nc([C@@H](CC(N)=O)NC[C@H](N)C(N)=O)nc1C(=O)N[C@H](C(=O)N[C@H](C)[C@H](O)[C@H](C)C(=O)N[C@@H](C(=O)NCCc1nc(-c2nc(C(=O)NCCC[S+](C)C)cs2)cs1)[C@H](C)O)[C@H](O[C@@H]1O[C@@H](CO)[C@@H](O)[C@H](O)[C@@H]1O[C@H]1O[C@H](CO)[C@H](O)[C@H](OC(N)=O)[C@@H]1O)c1cnc[nH]1,-,-,0,-
